Test results from PubChem BioAssay (Tox21).
Inconclusive results are not listed. Calls of active or inactive are those of the source. Unless noted, calls come from the whole dose curve; as a rule, active = well fitted curve in the direction sought with a large enough effect in the repeat runs; inconclusive = weak or mixed curves; inactive = no such curve, though single readings can be large; an effect the other way counts as inactive or inconclusive.

Tests used:
[1] = qHTS assay to identify small molecule agonists of the vitamin D receptor (VDR) signaling pathway - cell viability counter screen (AID 743224); note: series mostly up to about 63 µM; % is set by controls: 0 for no effect and ±100 for the full control effect; nearly all actives have a fitted effect of over 50% in size
Summary of the method: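 Viability is measured in the same wells as the VDR-bla reporter assay: after 16 h compound treatment and 2 h substrate loading, CellTiter-Glo is added and luminescence read 30 min later.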

[2] = qHTS assay to identify small molecule antagonists of the vitamin D receptor (VDR) signaling pathway - cell viability counter screen (AID 743225); note: % is set by controls: 0 for no effect and ±100 for the full control effect; nearly all actives have a fitted effect of over 50% in size
Summary of the method: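 In this counter screen, VDR-bla HEK 293T cells receive test compound plus 3 nM final calcitriol for 16 h at 37C. Room-temperature steps of 2 h with the beta-lactamase substrate, then 30 min with CellTiter-Glo, precede the luminescence read.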

[3] = qHTS assay to identify small molecule agonists of the NFkB signaling pathway (AID 1159509; active = well fitted curve in the direction sought with a large enough effect in the signal ratio in the repeat runs, not every such curve was filed as active; the % refers to the signal ratio; note: series mostly up to about 61 µM; % is set by controls: 0 for no effect and ±100 for the full control effect)
Summary of the method: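 ME-180 NFkB-bla, 2,000 cells/well, overnight plating; cpd pinned in DMSO, 5 h 37 C; B/G FRET substrate 1.5 h RT; ex 405, em 460/530 nm.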

[4] = qHTS assay to identify small molecule agonists of the NFkB signaling pathway - cell viability counter screen (AID 1159515; calls by dose curve; note: series mostly up to about 61 µM; % is set by controls: 0 for no effect and ±100 for the full control effect; nearly all actives have a fitted effect of over 55% in size)
Summary of the method: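 Multiplexed viability readout: after the 5 hr compound exposure and 1.5 hr FRET substrate step, CellTiter-Glo reagent went into the same NFkB-bla ME-180 wells; ATP luminescence was measured after 30 min at room temperature.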

[5] = qHTS assay to identify small molecule agonists of the endoplasmic reticulum stress response signaling pathway (AID 1159516; active = well fitted activation curve with a large enough effect in the signal ratio in the repeat runs, not every such curve was filed as active; the % refers to the signal ratio; note: % is set by controls: 0 for no effect and ±100 for the full control effect)
Summary of the method: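 Tox21 10K library screened in quantitative HTS format on ESRE-bla HeLa cells, a beta-lactamase reporter under ER stress response element control; 5 hr treatment, FRET read.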

[6] = qHTS assay to identify small molecule agonists of the endoplasmic reticulum stress response signaling pathway - cell viability counter screen (AID 1159517; calls by dose curve; note: series mostly up to about 61 µM; % is set by controls: 0 for no effect and ±100 for the full control effect; nearly all actives have a fitted effect of over 50% in size)
Summary of the method: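 HeLa cells carrying an ESRE-driven beta-lactamase reporter receive compound for 5 hr at 37 C. Cell viability is then gauged with CellTiter-Glo by luminescence, 30 min at room temperature.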

[7] = qHTS assay to identify small molecule antagonists of the retinoid-related orphan receptor gamma (ROR-gamma) signaling pathway - cell viability counter screen (AID 1159520); note: % is set by controls: 0 for no effect and ±100 for the full control effect; nearly all actives have a fitted effect of over 50% in size
Summary of the method: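 Cytotoxicity was read from cellular ATP (CellTiter-Glo luminescence) after 16 hr at 37 C with 1 uM doxycycline induction. The inducer was added 2 hr after compound transfer to Tet-on ROR gamma CHO cells.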

[8] = target: Nuclear receptor ROR-gamma (Homo sapiens) (UniProt P51449); test: qHTS assay to identify small molecule antagonists of the retinoid-related orphan receptor gamma (ROR-gamma) signaling pathway (AID 1159521)
Summary of the method: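 Screening format: cell-based luciferase reporter in CHO cells with doxycycline-inducible RORγ. Compound pre-exposure lasts 2 h, doxycycline is 1 uM final, induction runs 16 h at 37 C, and ONE-Glo luminescence is read.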

[9] = qHTS assay to identify small molecule agonists of the AP-1 signaling pathway - cell viability counter screen (AID 1159525; calls by dose curve; note: nearly all actives have a fitted effect of over 55% in size)
Summary of the method: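 Luminescent ATP readout (Cell Titer Glo, 30 min RT), normalised to DMSO and tetra n-octyl ammonium bromide controls. Cells were ME-180 AP-1-bla in 0.5% dialyzed FBS Opti-MEM, with a 5 h, 37 °C compound exposure.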

[10] = qHTS assay to identify small molecule agonists of the AP-1 signaling pathway (AID 1159526; calls by dose curve; note: % is set by controls: 0 for no effect and ±100 for the full control effect)
[11] = target: Retinoic acid receptor RXR-alpha (Homo sapiens) (UniProt P19793); test: qHTS assay to identify small molecule agonists of the RXR signaling pathway (AID 1159527; calls by dose curve; note: % is set by controls: 0 for no effect and ±100 for the full control effect; nearly all actives have a fitted effect of over 35% in size)
Chain of Retinoic acid receptor RXR-alpha (Homo sapiens) (P19793 whole entry, looked up): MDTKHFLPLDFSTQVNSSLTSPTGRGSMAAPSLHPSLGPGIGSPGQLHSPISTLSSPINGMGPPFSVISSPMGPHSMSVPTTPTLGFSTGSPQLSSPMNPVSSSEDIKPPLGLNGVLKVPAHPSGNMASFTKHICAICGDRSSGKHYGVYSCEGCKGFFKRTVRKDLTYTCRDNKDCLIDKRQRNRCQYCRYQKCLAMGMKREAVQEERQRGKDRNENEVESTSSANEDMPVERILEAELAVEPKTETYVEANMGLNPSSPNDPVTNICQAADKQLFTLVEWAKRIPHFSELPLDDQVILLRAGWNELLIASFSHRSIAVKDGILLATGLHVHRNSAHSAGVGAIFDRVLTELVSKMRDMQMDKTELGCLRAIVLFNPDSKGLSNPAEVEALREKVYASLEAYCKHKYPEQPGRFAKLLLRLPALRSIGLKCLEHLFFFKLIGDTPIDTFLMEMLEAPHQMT
Summary of the method: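 Fluorescence ratio readout (460 vs 530 nm) from GeneBLAzer RXR-alpha HEK 293T cells after 16 hr compound treatment; cells seeded 5 hr beforehand in low-serum, charcoal-stripped medium.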

[12] = qHTS assay to identify small molecule agonists of the RXR signaling pathway - cell viability counter screen (AID 1159529)
Summary of the method: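 Viability read-out for the RXR-alpha agonist qHTS: luminescent CellTiter-Glo signal after 30 min at RT. HEK 293T bla reporter cells, 2% charcoal-stripped FBS, 16 hr compound incubation; tetraoctyl ammonium bromide as cytotoxic control.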

[13] = qHTS assay to identify small molecule antagonists of the retinoid acid receptor (RAR) signaling pathway - cell viability counter screen (AID 1159551); note: % is set by controls: 0 for no effect and ±100 for the full control effect; nearly all actives have a fitted effect of over 35% in size
Summary of the method: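 Cytotoxicity counter screen in C3RL4 cells: 6 h compound exposure with 1 uM retinol (final), viability from cellular ATP by luminescence.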

[14] = qHTS assay to identify small molecule agonists of the retinoic acid receptor (RAR) signaling pathway (AID 1159553); note: % is set by controls: 0 for no effect and ±100 for the full control effect
Summary of the method: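 Agonist activity was scored in C3RL4 cells bearing a retinoic acid response element luciferase construct. Cells were treated with compounds for 6 hr at 37 C, and luciferase signal was measured as luminescence.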

[15] = qHTS assay to identify small molecule antagonists of the estrogen related receptor (ERR) signaling pathway - cell viability counter screen (AID 1224818)
Summary of the method: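 Cells carrying the ERR pathway reporter were seeded and incubated for 6 hours before compound addition. After a 17.5-hour exposure at 37 C, live-cell protease activity was measured by CellTiter-Fluor fluorescence following 30 minutes of incubation.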

[16] = qHTS assay to identify small molecule antagonists of the estrogen related receptor signaling pathway with the pleiotropic PPARgamma coactivator (PGC) cell viability counter screen (AID 1224822)
Summary of the method: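 Seed PGC/ERR cells (2,000/well); incubate 6 h at 37 C/5% CO2; pin-transfer compounds in DMSO; incubate 17.5 h at 37 C; add CellTiter-Fluor; after 30 min read fluorescence.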

O=NN1CCN(N=O)CC1
inactive: Potency [1] | outcome [2] | outcome [3] | outcome [4] | outcome [5] | Potency [6] | Potency [7] | Potency [8] | Potency [9] | outcome [10] | Potency [11] | Potency [12]

CCc1cc2c(s1)-n1c(C)nnc1CN=C2c1ccccc1Cl
inactive: Potency [1] | outcome [2] | outcome [3] | outcome [4] | outcome [5] | Potency [6] | Potency [7] | Potency [8] | Potency [9] | outcome [10] | Potency [11] | Potency [12] | Potency [13]

COc1ncc(F)c2nc(S(=O)(=O)Nc3c(F)cccc3F)nn12
inactive: Potency [1] | outcome [3] | outcome [4] | outcome [5] | Potency [6] | Potency [7] | Potency [8] | Potency [9] | outcome [10] | Potency [11] | Potency [12]

CCS(=O)(=O)C(C)(C)S(=O)(=O)CC
inactive: Potency [1] | outcome [2] | outcome [3] | outcome [4] | outcome [5] | Potency [6] | Potency [7] | Potency [8] | Potency [9] | outcome [10] | Potency [11] | Potency [12] | Potency [13]

CCC1(c2ccccc2)C(=O)NC(=O)NC1=O
inactive: Potency [1] | outcome [2] | outcome [3] | outcome [4] | outcome [5] | Potency [6] | Potency [7] | Potency [8] | Potency [9] | outcome [10] | Potency [11] | Potency [12] | Potency [13]

CCN(Cc1ccc(Cl)nc1)/C(=C/[N+](=O)[O-])NC
inactive: Potency [1] | outcome [2] | outcome [3] | outcome [4] | outcome [5] | Potency [6] | Potency [7] | Potency [8] | Potency [9] | outcome [10] | Potency [11] | Potency [12]

CNC(=O)O/N=C(\C)SC
inactive: Potency [1] | outcome [2] | outcome [3] | outcome [4] | outcome [5] | Potency [6] | Potency [7] | Potency [8] | Potency [9] | outcome [10] | Potency [11] | Potency [12] | Potency [13]

CSc1nc(N=[N+]=[N-])nc(NC(C)C)n1
inactive: Potency [1] | outcome [2] | outcome [3] | outcome [4] | outcome [5] | Potency [6] | Potency [7] | Potency [8] | Potency [9] | outcome [10] | Potency [11] | Potency [12] | Potency [13]

CCOP(=O)(N=C1SCCS1)OCC
inactive: Potency [1] | outcome [2] | outcome [3] | outcome [4] | outcome [5] | Potency [6] | Potency [7] | Potency [8] | Potency [9] | outcome [10] | Potency [11] | Potency [12] | Potency [13]

O=[N+]([O-])c1cc(Cl)c(Cl)c(Cl)c1
inactive: Potency [1] | outcome [2] | outcome [3] | outcome [4] | outcome [5] | Potency [6] | Potency [7] | Potency [8] | Potency [9] | outcome [10] | Potency [11] | Potency [12] | Potency [13]

Cc1ncc2n1-c1ccc(Cl)cc1C(c1ccccc1F)=NC2
inactive: Potency [1] | outcome [2] | outcome [3] | outcome [4] | outcome [5] | Potency [6] | Potency [7] | Potency [8] | Potency [9] | outcome [10] | Potency [11] | Potency [12] | Potency [13]

CCC(C)(C)c1cc(-n2nc3ccccc3n2)c(O)c(C(C)(C)CC)c1
inactive: Potency [1] | outcome [2] | outcome [3] | outcome [4] | outcome [5] | Potency [6] | Potency [7] | Potency [8] | Potency [9] | outcome [10] | Potency [11] | Potency [12] | Potency [13] | Potency [14]

COc1ccc(C(=O)N2CCCC2=O)cc1
inactive: Potency [1] | outcome [2] | outcome [3] | outcome [4] | outcome [5] | Potency [6] | Potency [7] | Potency [8] | Potency [9] | outcome [10] | Potency [11] | Potency [12] | Potency [13] | outcome [15] | outcome [16]

O=C(NCO)NCO
inactive: Potency [1] | outcome [3] | outcome [4] | outcome [5] | Potency [6] | Potency [7] | Potency [8] | Potency [9] | outcome [10] | Potency [11] | Potency [12] | Potency [13]

Cc1coc2c1CCC(C)C2 (stereo not given)
inactive: Potency [1] | outcome [2] | outcome [3] | outcome [4] | outcome [5] | Potency [6] | Potency [7] | Potency [8] | Potency [9] | outcome [10] | Potency [11] | Potency [12] | Potency [13]

ClC(Cl)(Cl)C(Cl)(Cl)Cl
inactive: Potency [1] | outcome [2] | outcome [3] | outcome [4] | outcome [5] | Potency [6] | Potency [7] | Potency [8] | Potency [9] | outcome [10] | Potency [11] | Potency [12] | Potency [13]

COC(=O)C(c1ccccc1)C1CCCCN1 (stereo not given)
inactive: Potency [1] | outcome [2] | outcome [3] | outcome [4] | outcome [5] | Potency [6] | Potency [7] | Potency [8] | Potency [9] | outcome [10] | Potency [11] | Potency [12]

CC1=C(C(=O)O)N2C(=O)[C@@H](N)[C@H]2SC1
inactive: Potency [1] | outcome [2] | outcome [3] | outcome [4] | outcome [5] | Potency [6] | activity, negative = cytotoxicity [7] 0.102% [at 19 µM] | activity change, negative = inhibition [8] 27.3% [at 19 µM] | viability change, negative = cytotoxic [9] 19.2% [at 15.8 µM] | activation [10] -1.04% [at 15.8 µM] | activation [11] 0.217% [at 15.8 µM] | activity change, negative = cytotoxicity [12] 1.45% [at 15.8 µM]

CC(=O)C(Cl)Cl
inactive: Potency [1] | outcome [2] | outcome [3] | outcome [4] | outcome [5] | Potency [6] | Potency [7] | Potency [8] | Potency [9] | outcome [10] | Potency [11] | Potency [12] | Potency [13]

O=NN1CCCCC1
inactive: Potency [1] | outcome [3] | outcome [4] | outcome [5] | Potency [6] | Potency [7] | Potency [8] | Potency [9] | outcome [10] | Potency [11] | Potency [12] | Potency [13]
